From PubChem
G9a inh: G9a (human) methyltransferase inhibition. Q96KQ7. G9a H3K9 monomethylation, AlphaScreen, 2 h. Potency, µM (top dose mostly 102 µM), most hits filed as inhibitors. 350,000 tested, 8.8% active. AID 504332; note: nearly all actives have a fitted effect of over 75% in size
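G9a (20 nM) was preincubated 15 min with compound, then reacted 2 h at room temperature with 500 nM biotin-H3K9 peptide and 20 µM SAM. Monomethyl-H3K9 detected by AlphaScreen using anti-H3K9me1 antibody.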
JMJD2A Tudor inh: blocks the human JMJD2A Tudor domain. AlphaScreen JMJD2A-Tudor / H3K4me3 peptide binding. Potency, µM (series often up to 114 µM), hits mostly inhibitors. 390,000 tested, 4.4% active. AID 504339; note: nearly all actives have a fitted effect of over 50% in size
Target sequence (O75164 whole entry, looked up, the tested form may be a part): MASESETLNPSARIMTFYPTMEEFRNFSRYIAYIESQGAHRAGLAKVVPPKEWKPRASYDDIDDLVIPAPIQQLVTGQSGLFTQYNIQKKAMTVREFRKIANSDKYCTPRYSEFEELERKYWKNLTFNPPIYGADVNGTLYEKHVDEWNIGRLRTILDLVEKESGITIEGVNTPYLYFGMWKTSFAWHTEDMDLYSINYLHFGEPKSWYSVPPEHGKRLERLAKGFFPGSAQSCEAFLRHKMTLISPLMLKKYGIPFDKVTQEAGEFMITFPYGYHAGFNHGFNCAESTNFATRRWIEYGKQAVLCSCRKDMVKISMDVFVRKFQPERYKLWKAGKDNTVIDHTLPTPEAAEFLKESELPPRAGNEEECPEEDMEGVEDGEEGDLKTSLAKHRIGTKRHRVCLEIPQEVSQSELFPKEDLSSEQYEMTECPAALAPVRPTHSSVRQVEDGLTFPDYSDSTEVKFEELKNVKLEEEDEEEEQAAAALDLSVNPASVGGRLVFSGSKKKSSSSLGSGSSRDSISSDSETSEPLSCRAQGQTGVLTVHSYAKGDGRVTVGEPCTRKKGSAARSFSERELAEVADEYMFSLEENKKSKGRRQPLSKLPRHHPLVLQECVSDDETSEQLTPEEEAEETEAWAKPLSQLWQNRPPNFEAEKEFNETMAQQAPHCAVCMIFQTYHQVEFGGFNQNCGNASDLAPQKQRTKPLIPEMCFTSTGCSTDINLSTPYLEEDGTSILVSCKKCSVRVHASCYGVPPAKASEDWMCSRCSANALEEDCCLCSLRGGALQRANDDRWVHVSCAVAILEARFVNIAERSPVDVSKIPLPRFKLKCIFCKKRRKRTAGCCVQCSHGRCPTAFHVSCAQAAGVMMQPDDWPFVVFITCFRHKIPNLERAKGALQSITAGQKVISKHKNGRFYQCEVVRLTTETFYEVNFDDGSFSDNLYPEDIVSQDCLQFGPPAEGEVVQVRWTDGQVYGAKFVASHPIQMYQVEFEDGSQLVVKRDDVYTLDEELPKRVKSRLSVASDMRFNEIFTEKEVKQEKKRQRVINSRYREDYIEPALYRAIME
BAZ2B block: blocks human BAZ2B; Q9UIF8; AlphaScreen BAZ2B-H3K14Ac peptide displacement; Potency, µM (doses to about 114 µM), actives largely listed as inhibitors; 360,000 tested, 4.4% active; AID 504333; note: nearly all actives have a fitted effect of over 60% in size
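AlphaScreen luminescence quantifies BAZ2B engagement of H3K14Ac peptide; the protein and biotinylated peptide are both at 50 nM final, buffer PBS pH 7.4 with 0.01% Tween-20, all steps at room temperature.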
HP1b binding inh: blocks HP1-beta chromodomain binding to methylated histone tails | Potency, µM (series often up to 114 µM), usual class: inhibitors | AlphaScreen HP1-beta / biotin-H3K9me3 peptide binding | 390,000 tested, 0.56% active; note: nearly all actives have a fitted effect of over 70% in size
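Compound inhibition of the preformed complex between 50 nM HP1-beta and 50 nM biotinylated H3K9me3 peptide was read by AlphaScreen. Buffer was PBS pH 7.4 with 0.01% Tween-20. Incubations ran 30 min at room temperature, with 10 ug/mL donor/acceptor beads.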
Six1-Eya2 inh: inhibitors of human Six1/Eya2 interaction | activity change, % (concentration not given with the values) | 360,000 tested, 0.56% active | Q15475+O00167 | AlphaScreen GST-Six1/His-Eya2 binding, biochemical; hits give low values; in the data active = activity change below about -65%; inconclusive = mostly about -30% to -63%
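AlphaScreen with GST-Six1 and His-Eya2 (5X mix: 250 nM and 500 nM), glutathione donor and nickel acceptor beads; buffer 50 mM Tris pH 8.0, 300 mM NaCl, 1 mM TCEP; 1 h at 37 C in the dark.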
CtBP-E1A inh: blocks the CtBP interaction with E1A; 340,000 tested, 0.49% active; activity change, % (no concentration beside the values); AID 651724; AlphaScreen GST-E1A/His-CtBP binding, 1536-well; hits give low values; in the data active = activity change below about -65%; inconclusive = mostly about -30% to -63%
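AlphaScreen with 125 nM GST-E1A and 125 nM His-CtBP (5X stocks) in Tris pH 8.0, 300 mM NaCl, BSA, Tween 20, TCEP. Compounds preincubated 2 h at 37 deg C, then glutathione donor/nickel acceptor beads added for 1 h at 37 deg C in dark.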
Large screens that a line does not name were inactive; ! = a repeat was not active. In the library only some 10% were active in any assay of this set; here they are far more common. Unless noted, calls come from the whole dose curve; as a rule, active = well fitted inhibition curve with a large enough effect; inconclusive = small, poorly fitted or top-dose-only effect; inactive = no such curve, though single readings can be large or run the other way.

O=S(=O)(Nc1cccc(F)c1)c1ccc2[nH]c3c(c2c1)CCCCC3	G9a inh inconclusive, JMJD2A Tudor inh inconclusive, HP1b binding inh inconclusive (no result: Six1-Eya2 inh, CtBP-E1A inh)
COc1ccc(N2CCN(S(=O)(=O)c3ccc(-c4ccno4)cc3OC)CC2)cc1	G9a inh 10µM, JMJD2A Tudor inh inconclusive, BAZ2B block 22.4µM (no result: Six1-Eya2 inh, CtBP-E1A inh)
CCC(Sc1nnc(-c2ccc(F)cc2)c(-c2ccc(F)cc2)n1)C(=O)NC1CCCC1 (configuration not stated)	none (no result: Six1-Eya2 inh, CtBP-E1A inh)
O=C(NC(=S)Nc1ccccn1)c1ccc(-c2ccccc2)cc1	none
NS(=O)(=O)c1cc(C(=O)O)cc(N2CCCC2)c1Oc1ccccc1	G9a inh 18µM!
O=C(Nc1cccc(NC(=O)c2cc([N+](=O)[O-])ccc2Cl)n1)c1cc([N+](=O)[O-])ccc1Cl	JMJD2A Tudor inh inconclusive (no result: G9a inh, BAZ2B block, CtBP-E1A inh)
Cn1c(=O)c2sccc2n2c(CCC(=O)N3CCN(c4cccc(Cl)c4)CC3)nnc12	none (no result: Six1-Eya2 inh, CtBP-E1A inh)
Oc1ccc(CNc2ccc(F)cc2)c2cccnc12	G9a inh 1.58µM, JMJD2A Tudor inh 56.2µM, BAZ2B block 25.1µM, Six1-Eya2 inh -89.8, CtBP-E1A inh -90.5
O=[N+]([O-])c1cccc(S(=O)(=O)Nc2ccc(S(=O)(=O)N3CCCC3)cc2)c1	none (no result: G9a inh, BAZ2B block)
CCOC(=O)CSc1nc2sc3c(c2c(=O)[nH]1)CCCC3	none
C[N+]1(CC2COC3(CCCCC3)O2)CCCC1 (configuration not stated)	G9a inh 14µM, JMJD2A Tudor inh inconclusive
CCOc1ccccc1CNc1nc2nc(C)cc(C)n2n1	none (no result: Six1-Eya2 inh, CtBP-E1A inh)
O=C(NCCc1ccc(Cl)cc1)c1cnc2sc(N3CCCCC3)nn2c1=O	none (no result: Six1-Eya2 inh, CtBP-E1A inh)
C=C(C)CNC(=S)Nc1cccc(N)n1	G9a inh 1.26µM, BAZ2B block inconclusive
COc1ccc(CN(C)Cc2cc(=O)oc3cc(C)c(C(C)C)cc23)cc1OC	G9a inh 89µM
CC(Oc1ccccc1)C(=O)NNC(=O)c1ccccn1 (configuration not stated)	Six1-Eya2 inh -67
Cc1ccccc1S(=O)(=O)/N=C(/c1ccccc1)N1CCOCC1	JMJD2A Tudor inh 32µM (no result: G9a inh)
CCOc1ccc(Nc2oc(-c3ccc(COc4ccc(C)cc4)o3)nc2C#N)cc1	BAZ2B block inconclusive (no result: Six1-Eya2 inh, CtBP-E1A inh)
COc1ccccc1CNC(=O)CC(C)C	JMJD2A Tudor inh 28µM, HP1b binding inh inconclusive
COc1cc2cc(C#N)c(SCC(=O)OC(C)C)nc2cc1OC	none (no result: G9a inh, BAZ2B block, Six1-Eya2 inh, CtBP-E1A inh)
c1ccc(CNc2nc(-c3ccc4c(c3)OCO4)nc3ccccc23)cc1	none (no result: JMJD2A Tudor inh, BAZ2B block, HP1b binding inh, Six1-Eya2 inh, CtBP-E1A inh)
O=C1CN(c2nc3ccccc3n3cnnc23)CC(=O)N1CCc1ccccc1	G9a inh 79µM
COCc1cc(C)nc2sc(C(=O)N3CCN(c4ccccc4)CC3)c(N)c12	G9a inh inconclusive
CCOc1ccccc1CNC(=O)c1cc2c(=O)n(Cc3ccccc3)ccc2nc1C	none (no result: Six1-Eya2 inh, CtBP-E1A inh)
COc1ccc(S(=O)(=O)Nc2cccc(-c3ccc4nncn4n3)c2)c(OC)c1	G9a inh 11.2µM, HP1b binding inh inconclusive, Six1-Eya2 inh inconclusive
Cn1cccc1/C=C1\SC(=S)N(Nc2ccccc2)C1=O	JMJD2A Tudor inh inconclusive, BAZ2B block 20µM, HP1b binding inh inconclusive (no result: G9a inh, CtBP-E1A inh)
